Reference: PubChem BioAssay (EPA / NIEHS)
The source made the active and inactive calls. Rule for the calls: active = hit-call score of the fitted dose curve at least 0.9, where 1 is the maximum; inactive = score below 0.9.

Assay: STM_H9_CystineISnorm_perc: Stemina devTOX quickPredict H9 human embryonic stem cell (hESC)-based Assay for Cystine (CYSS) Metabolite Biomarker, Normalized (AID 2283713)
In short: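 Undifferentiated H9 hESCs exposed 72 h, compound and media replaced every 24 h; final 24-h media analysed by UPLC-HRMS. Cystine normalized to C13 spike-in standard and median 0.1% DMSO control.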

Question: With `CN(C)c1ccc(N=NS(=O)(=O)O)cc1` as the compound, how does the AC50 read?
Answer: 16.9 µM (active)

Question: With `Cn1c(=O)c2c(ncn2C)n(C)c1=O` as the compound, how does the AC50 read?
Answer: 181 µM (active)

Question: Which outcome does the source give for `CNCc1ccc(NC(=O)c2c[nH]c3c2C(=O)CCC3)cc1` here?
Answer: inactive

Question: Which AC50 does the source give for `CC[C@H]1CC[C@H](NCc2cc3c(cc2OC)[C@H]2C[C@H]2C(=O)N3C)[C@H](c2ccccc2)N1` here?
Answer: 7.32 µM (active)

Question: Which AC50 does the source give for `O=c1n(CC2CO2)c(=O)n(CC2CO2)c(=O)n1CC1CO1` (stereo not drawn) here?
Answer: 0.166 µM (active)

Question: Which AC50 does the source give for `CCOC(=O)c1ccc(C2CCC(NC[C@H](O)COc3ccc(O)c(NS(C)(=O)=O)c3)CC2)cc1` (stereo partly drawn) here?
Answer: 1.37 µM (active)

Question: For `O=c1[nH]c2ccc(S(=O)CCN3CCC(Cc4ccc(F)cc4)CC3)cc2o1` (stereo not drawn), which AC50 is on record?
Answer: 3.91 µM (active)

Question: For `O=C1CCC(N2C(=O)c3ccccc3C2=O)C(=O)N1` (stereo not drawn), which outcome is on record?
Answer: inactive

Question: For `Cn1cnc([N+](=O)[O-])c1Sc1ncnc2nc[nH]c12`, which AC50 is on record?
Answer: 3.49 µM (active)

Question: With `CC(C)=CCCC(C)=CC=O` as the compound, how does the outcome read?
Answer: inactive

Question: Which AC50 does the source give for `CC(C)CC(C)(O)C#CC(C)(O)CC(C)C` (stereo not drawn) here?
Answer: 60.1 µM (active)

Question: Which AC50 does the source give for `NC(=O)NO` here?
Answer: 153 µM (active)

Question: For `CCN(C(=O)c1cc(C)cc(OC[C@H](C)Nc2ccncc2)c1)C(C)C`, which AC50 is on record?
Answer: 7 µM (active)
